Screening data as filed in PubChem.
Hits are enriched below; roughly 4.3% of the tested compounds scored in any of these assays.
SMARCA2 activ = SMARCA2 function activation, primary screen; AID 652017; 1% of 370,000 active; MG213 cells, MMTV-luciferase reporter, dexamethasone, overnight; activation, % at 9.1 µM; in the data active = activation above about 7.8%
MITF TRPM1 HTS = MITF TRPM1 promoter activation in melanoma cells. 0.75% of 300,000 active. activation, % at 12.5 µM. SK-MEL-5 TRPM1-promoter luciferase, 24 h; % of positive control, neutral wells = 0;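 active = mean activation of at least 80% with every replicate also reaching 80%; inconclusive = mean reaches 80% but some replicate falls short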
Wnt bcat act = activators of Wnt/beta-catenin signaling | AID 743398 | activation, % at 9.35 µM | 1.2% of 300,000 active | Wnt/beta-catenin reporter cell assay, activator, plate reader; in the data active = activation above about 30%, passing the limit was not always enough; inconclusive = no clear call, values can overlap the other calls
HSF1 inhib = HSF1 inhibition; activity change, negative = inhibition, % at 7.5 µM (by protocol); 0.77% of 300,000 active; NIH3T3-HGL HSE-luciferase, MG132-induced, luminescence 8 h; active compounds read low;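 active = more than half of replicate wells show activity change below -50%, luminescence cut by over half; inconclusive = some wells, but at most half, below -50%; inactive = no replicate well below -50%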;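 also: luciferase reports HSF-1 transcriptional activity via heat shock element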
HSF1 activator = increases HSF-1 driven luciferase reporter signal; 1.7% of 300,000 active; NIH3T3-HGL HSF-1 luciferase reporter, MG132, 8 h; 100% = twice DMSO control signal; activation, % at 9 µM;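 active = mean replicate activation of at least 50% with a set share of replicates each reaching 50%; inconclusive = only one of those two conditions met; inactive = mean below 50% and too few replicates reaching it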
esBAF inh = blocks esBAF chromatin remodeling in mouse ES cells; 2% of 350,000 active; Bmi1-luciferase knock-in reporter, 24 h; 100% = twice the neutral-well signal; reporter increase, % at 12.5 µM; in the data active = activation above about 40%; inconclusive = no clear call, values can overlap the other calls;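 also: a rise in the Bmi1 reporter signal indicates esBAF inhibition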
Each line names hits and unclear results; the compound was inactive in the other large screens.

NC(=NCc1ccco1)NC(=O)c1ccc(Cl)cc1	MITF TRPM1 HTS 92, esBAF inh 49
CO[C@@H]1CN(C)C(=O)c2ccc(NC(=O)C3CC3)cc2OC[C@@H](C)N(Cc2ccccc2)C[C@@H]1C	none (no result: SMARCA2 activ, MITF TRPM1 HTS, Wnt bcat act, HSF1 inhib, HSF1 activator)
C[C@H]1CN([C@@H](C)CO)S(=O)(=O)c2ccc(-c3cccc(C(=O)N(C)C)c3)cc2O[C@@H]1CN(C)C	none (no result: SMARCA2 activ, MITF TRPM1 HTS, Wnt bcat act, HSF1 inhib, HSF1 activator)
O=C(NCc1nnc(SCc2ccc(C(F)(F)F)cc2)n1-c1ccccc1)C12CC3CC(CC(C3)C1)C2	none (no result: esBAF inh)
C[C@@H]1CCCCO[C@@H](CN(C)Cc2ccc(C(=O)O)cc2)[C@@H](C)CN([C@@H](C)CO)C(=O)c2cc(NC(=O)c3ccncc3)ccc2O1	none (no result: SMARCA2 activ, MITF TRPM1 HTS, Wnt bcat act, HSF1 inhib, HSF1 activator)
CCCC1=NN2C(=N)/C(=C\c3cc(C)n(Cc4ccccc4)c3C)C(=O)N=C2S1	none (no result: MITF TRPM1 HTS, esBAF inh)
Cc1ccc(NC(=O)CCOc2ccccc2)cc1	MITF TRPM1 HTS 90, esBAF inh 56
CC(=NNc1nc2ccccc2s1)c1ncccn1	Wnt bcat act 75 (no result: HSF1 inhib, HSF1 activator, esBAF inh)
Cc1noc(C)c1S(=O)(=O)N(C)C[C@@H]1Oc2ccc(NS(=O)(=O)c3ccccc3)cc2CC(=O)N([C@H](C)CO)C[C@H]1C	none (no result: SMARCA2 activ, MITF TRPM1 HTS, Wnt bcat act, HSF1 inhib, HSF1 activator)
Cc1ccc2nc(NC(=O)COC(=O)c3ccncc3)sc2c1	none (no result: esBAF inh)
COc1ccc(/C=N/Nc2nc3ccccc3s2)cc1O	none (no result: esBAF inh)
CCOC(=O)c1c(C)[nH]c(C(=O)COC(=O)C2(C)CC2(Cl)Cl)c1C (stereo not given)	Wnt bcat act 50, HSF1 activator 56, esBAF inh 76
CCN(CC)c1ccc(C(=C2C=CC(=[N+](CC)CC)C=C2)c2ccc(N(CC)CC)cc2)cc1	none (no result: MITF TRPM1 HTS, HSF1 inhib, HSF1 activator)
N#C/C(=C/c1ccc(-c2ccc(S(N)(=O)=O)cc2)o1)c1nc2ccccc2s1	none (no result: Wnt bcat act, HSF1 inhib, HSF1 activator, esBAF inh)
O=C(c1cc(-c2cccc(Cl)c2)on1)N1CCCC1	Wnt bcat act 39.6
COCCN(C(=S)Nc1c(C)cc(C)cc1C)C(C)c1cccnc1 (stereo not given)	none
Cc1cccc(C(=O)Nc2cccc(-c3cnc4ccccc4n3)c2)c1	none (no result: Wnt bcat act)
C[C@@H]1CN([C@@H](C)CO)C(=O)c2cc(NC(=O)Nc3cccc4ccccc34)ccc2O[C@@H](C)CCCCO[C@@H]1CN(C)Cc1ccccc1	none (no result: SMARCA2 activ, MITF TRPM1 HTS, Wnt bcat act, HSF1 inhib, HSF1 activator)
CCCCN=C(C)c1c(O)c2ccccc2oc1=O	esBAF inh 41.8 (no result: MITF TRPM1 HTS)
O=C(NCCOc1ccccc1)c1ccccc1Cl	Wnt bcat act 35
Cc1c(-c2nc(N)nc(Nc3ccccc3)n2)oc2ccccc12	MITF TRPM1 HTS inconclusive, HSF1 activator 76 (no result: Wnt bcat act, esBAF inh)
CNC(=O)c1nnsc1S(=O)c1ccc(Cl)cc1 (stereo not given)	HSF1 activator 73.0 (no result: esBAF inh)
COCCn1nnnc1C(c1ccc(OC)c(OC)c1)N1CCc2ccccc21 (stereo not given)	none
O=[N+]([O-])c1ccc(COc2cccc3cccnc23)cc1	MITF TRPM1 HTS 93, HSF1 activator 59, esBAF inh 83
COc1cc(SC)ccc1C(=O)Nc1ccccc1	Wnt bcat act 34, esBAF inh inconclusive (no result: MITF TRPM1 HTS)
CCCCc1nc2cc(C(=O)N3CCCC(OCCC)C3)ccc2o1 (stereo not given)	MITF TRPM1 HTS inconclusive, esBAF inh 64
Cc1nn(-c2ccccc2)c(/N=C/c2ccccc2O)c1-c1ccccc1	Wnt bcat act 129 (no result: esBAF inh)
COc1ccccc1C#CC1=CC(=O)CC(C)(C)C1	none (no result: MITF TRPM1 HTS, HSF1 inhib, HSF1 activator)
C[C@@H]1CN([C@H](C)CO)S(=O)(=O)c2ccc(C#CCN(C)C)cc2O[C@H]1CN(C)Cc1ccccc1	none (no result: SMARCA2 activ, MITF TRPM1 HTS, Wnt bcat act, HSF1 inhib, HSF1 activator)
O=C(NC1CCCC1)C(c1ccncc1)N(CCCN1CCOCC1)C(=O)c1ccc(-c2ccccc2)[nH]1 (stereo not given)	none (no result: esBAF inh)
C[C@@H]1CN([C@H](C)CO)C(=O)c2cccc(NS(=O)(=O)c3ccc(Cl)cc3)c2O[C@@H]1CN(C)Cc1ccc2c(c1)OCO2	none (no result: SMARCA2 activ, MITF TRPM1 HTS, Wnt bcat act, HSF1 inhib, HSF1 activator)
COc1ccccc1/C=C/C1=NC(=C\C=C/c2ccccc2)/C(=O)O1	HSF1 activator 170.9 (no result: esBAF inh)
C[C@H]1CN([C@@H](C)CO)C(=O)c2cc(NC(=O)NC3CCCCC3)ccc2O[C@H]1CN(C)Cc1ccccc1	none (no result: SMARCA2 activ, MITF TRPM1 HTS, Wnt bcat act, HSF1 inhib, HSF1 activator)
N#CCCn1nnc(-c2ccccc2F)n1	HSF1 inhib -62.9
COc1ccc(NC(=O)c2ccccc2SC)c(OC)c1	none (no result: esBAF inh)
O=C(Nc1sc2c(c1C(=O)O)CCC2)c1cccc(Cl)c1	none (no result: esBAF inh)
